Source: PubChem BioAssay AID1578 (Sanford-Burnham Center for Chemical Genomics, 2009)
Out of some 290,000 compounds screened, about 3,000 (1%) were called active. Cut-off read from the data, not from the text of the source: active = inhibition mostly above about 36% (no sharp cut-off); inactive = mostly below about 34%. Shown is part of a subset that was picked to be rich in actives.

Assay: NOD1 signaling inhibitors, primary screen, cell-based, luminescence, uHTS (AID 1578);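 note: HEK-293T reporter cells stimulated with the NOD1 agonist gamma-tri-DAP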
Details: NOD1-driven NF-kB luciferase reporter cells, at 4 µM, hits give high values

inhibition, inactive:
O=C(c1ccc([N+](=O)[O-])cc1)N1CCSC1c1ccccc1 (stereo not given) -13.8%
O=[N+]([O-])c1ccc(N=NN(CCO)CCO)cc1 6.1%
Fc1ccc(/C=N/NC(=S)Nc2ccc(Cl)cc2Cl)cc1 8.9%
CC(=O)c1cccc(OCC(O)CNCC2CCCCC2)c1 (stereo not given) -5.6%
Cc1ccc(NC(=O)c2cc(=O)c3ccccc3o2)cc1S(=O)(=O)N1CCOCC1 -6.6%
O=C(C1=C(c2ccccc2)C(=O)c2ccccc2C1=O)c1ccccc1 1.2%
COc1ccc(C(=O)N/C(=C\c2cn(S(=O)(=O)N(C)C)c3ccccc23)C(=O)N2CCOCC2)cc1 -6.8%
COc1cccc(CNS(=O)(=O)c2ccc3c(c2)CC(C)N3C(=O)C2CC2)c1 (stereo not given) 11.6%
COc1cccc(N2CCN(C(C)C(=O)NC34CC5CC(CC(C5)C3)C4)CC2)c1 (stereo not given) -31.5%
CCCN(Cc1cc2cc(C)ccc2[nH]c1=O)S(C)(=O)=O -18%
CCCCCCC(C)NC(=S)Nc1cc(S(=O)(=O)N(C)C)ccc1C (stereo not given) -10.2%
COC(=O)C(CC(=O)O)NCc1ccco1 (stereo not given) -10.9%
O=C1N/C(=N/c2ccccn2)SC1Cc1ccccc1 (stereo not given) -21%
CCN(CC)CC(=O)Nc1cccc(S(=O)(=O)N2CCCC2)c1 -15.1%
Cc1ccc(NC(=O)c2cncc(Br)c2)nc1 -55.8%
CC(C)[N+]1=C2C=CC=CC=C2SC12C([N+](=O)[O-])=CC(=[N+]([O-])[O-])C=C2[N+](=O)[O-] (stereo not given) -8.1%
CN1C(=O)C(C)(C)c2cc(S(=O)(=O)N(C)Cc3ccccc3)ccc21 -4.1%
CC(=O)/C(N=Nc1cccc(C(F)(F)F)c1)=C(\C)O -26.4%
Cn1c(=O)c2c(nc(N/N=C/c3ccc(OC(=O)c4ccco4)cc3)n2Cc2ccc(F)cc2)n(C)c1=O 33.2%
CC1CCc2nc(NC(=O)C3CC3)sc2C1 (stereo not given) -43.5%
Cc1ccc(-c2c[n+]3c(n2-c2ccccc2)CCC3)cc1 25.4%
CCCCNC(=O)[C@@H]1CSC2c3ccccc3C(=O)N21 (stereo not given in full) -0.2%
CC(C)NC(=O)CC(=O)N/N=C\c1ccccc1C(=O)O -33.7%
COc1ccc(-c2cn[nH]c2-c2ccc(OCc3ccccc3)cc2O)cc1OC 28.5%
CC(C)C1Cc2c(sc3c2c(=O)n(Cc2ccccc2)c2nncn32)CO1 (stereo not given) 12.9%
Nc1ccc(Nc2ccccc2N)cc1 2.7%
CC(C(=O)O/N=C(\N)c1ccccn1)c1ccc([N+](=O)[O-])cc1 (stereo not given) -16.2%
Cc1nnc(NC(=O)c2sc3ccccc3c2Cl)s1 -46.1%
CCOc1cc2[nH]c(=O)n(CCC(=O)NCCc3ccccc3)c(=O)c2cc1OCC -0.5%
CSc1ccc(OC2CCCCC2NS(=O)(=O)c2ccccc2)cc1 (stereo not given) -17%
Cc1ccc(-c2nn(C)c(=O)c3ccccc23)cc1CNC(=O)Cn1nc(-c2ccccc2)c2ccccc2c1=O 12.8%
N/C(=N\O)c1cccc(CS(=O)(=O)c2ccccn2)c1 -7.5%
CCc1nc(SCC(=O)N2CCC(Cc3ccccc3)CC2)c2c(=O)n(C)c(=O)n(C)c2n1 34%
N#C/C(=C(/O)c1ccc([N+](=O)[O-])cc1)c1nc2ccccc2[nH]1 3.7%
Cc1cccc(C)c1OCc1cc(C(=O)N2CCC(c3ccncc3)CC2)no1 6.6%
CCCCN1C=CC(=C2N=c3cccc([N+](=O)[O-])c3=N2)C=C1 35.9%
C[n+]1ccccc1/C=C1\Sc2ccccc2N1CCO -20.4%
COc1cc(/C=C2/SC(=S)N(CC(=O)NC(C)(C)C)C2=O)cc(OC)c1OC 2.3%
O=C(O)c1ccc(N2C(=O)/C(=C/C=C/c3ccccc3)SC2=S)cc1 -13.7%
CC(C)Cc1nc(N2CCN(C(=O)c3ccco3)CC2)c(C#N)c2c1CCC2 -0.7%
O=C(Nc1ccc(S(=O)(=O)N2CCCCCC2)cc1)c1ccc(Br)o1 26.1%
CCOC(=O)c1sc(NC(=O)C(C)Sc2nnc(N)s2)nc1C (stereo not given) -12.9%
COc1ccc2[nH]cc(C(=O)CN3CCN(C/C=C/c4ccccc4)CC3)c2c1 -1.2%
COc1cc(OC)cc(-n2nnnc2SCC(=O)Nc2nc3c(s2)CCCC3)c1 -3.7%
Cc1ccc(CSc2nc3ccsc3c(=O)n2Cc2ccccn2)cc1 -0.8%
CCOC(=O)C1CCCN(C(=O)CNC(=O)Cn2ccc3ccccc3c2=O)C1 (stereo not given) -4.8%
COc1cc([N+](=O)[O-])ccc1NC(=S)NNC(=O)c1ccc2c(c1)OCO2 15.2%
Fc1ccccc1COc1ccc(Br)cc1CNCc1cccnc1 -5%
COc1ccc2sc3ccccc3c(=O)c2c1 -32.1%
O=C(Nc1ccc([N+](=O)[O-])cn1)c1ccc2c(c1)OCO2 -49.4%
CCN(CC)S(=O)(=O)c1ccc(OC)c(NC(=O)CC2CCCC2)c1 -26.7%
COc1cccc(C(=O)Nc2ccc(Cl)c(C(F)(F)F)c2)c1 -30.7%
CC1(C)Cc2c(sc3[nH]c(=S)n(Cc4ccccc4)c(=O)c23)CO1 -3.1%
Cc1ccccc1C(=O)N1CCN(C(c2ccccc2)c2ccccc2)CC1 -1.2%
O=C(Nc1ccon1)c1ccc(S(=O)(=O)N2CCOCC2)cc1 -5.1%
Cc1cc(C(=O)CSc2nnc(NCc3ccccc3)s2)c(C)n1C -18.8%
C=CCNc1cnn(-c2ccc(C)cc2)c(=O)c1Sc1ccc(C)cc1 11.6%
O=C(NCCc1c[nH]c2ccccc12)c1ccc([N+](=O)[O-])cc1 -37.7%
CCN(CC)C(=O)c1oc2ccc(S(=O)(=O)N3CCCCCC3)cc2c1C 20.9%
Cc1ccccc1NC(=O)c1ccc(NS(=O)(=O)c2cc(C(C)(C)C)cc(C)c2C)cc1 -29.6%
Cc1ccc(C(=O)N/N=C\c2ccc([N+](=O)[O-])o2)cn1 13.2%
Cc1occc1C(=O)Nc1ccc2ccccc2c1 -121%
CN1CCN(C(=O)C2CCCN(S(=O)(=O)c3ccc(F)cc3)C2)CC1 (stereo not given) -7.3%
CC(C)Nc1nc(Cl)nc(N(C#N)CN2C(=O)c3ccccc3S2(=O)=O)n1 -4.8%
COc1ccc(CCNC(=O)C/C(C)=N/NC(=O)COc2ccc(C)cc2Br)cc1OC 39.1%
NNC(=O)c1cccn(Cc2cccc(C(F)(F)F)c2)c1=O -7.3%
C/C=C(\CS(=O)(=O)c1ccccc1)S(=O)(=O)c1ccccc1 60.5%
CSc1ccc(/C=N/S(=O)(=O)c2ccccc2)cc1 3.8%
CN(C(=S)NC(=O)/C=C/c1ccc(F)cc1)C1CCCCC1 -22.9%
CCCOC(=O)c1ccc(Cl)c(NC(=O)c2ccc(-c3ccccc3)cc2)c1 3.5%
COc1ccc(NC(=O)CCNS(=O)(=O)c2cccc3nsnc23)cc1 -14.3%
CCC(=O)Nc1nc2ccc3sc(C)nc3c2s1 17.2%
O=C(CSc1cccc2cccnc12)N/N=C/c1ccc(O)cc1 -3.1%
Cc1ccc(-c2ccc(/C=C(\C#N)C(N)=S)n2C)cc1 -19.8%
CNC(=S)N(CCc1c(C)[nH]c2ccc(C)cc12)Cc1cccnc1 -9%
CC(C)(C)c1nnc(N/N=C/c2ccccc2O)n(N)c1=O -45.8%
O=C(CCC(=O)OCC(=O)c1ccc(Br)cc1)NC1CCCCC1 -4.2%
Cc1ccccc1C(=O)OCc1cnc(Cl)s1 -8.8%
OCC[C@@H]1C[C@H](O)[C@@H](O)[C@]2(Cc3ccccc3CO2)O1 15%
COC(=O)c1cc(OC)c(OC)cc1NC(=O)Cc1ccccc1[N+](=O)[O-] 53.2%
O=[N+]([O-])c1ccc(/C=C/c2ccc3ccccc3n2)cc1 -12.9%

inhibition, active:
O=c1[nH]c(/C(Cl)=C/c2cc(Cl)ccc2O)nc2cc(Cl)ccc12 81.7%
Cc1c(C#N)c(NC(=O)CCl)n(Cc2ccc(F)cc2)c1C 94.1%
CCN1CCN(CCOCCOc2ccccc2)CC1 75.5%
CC(C)[C@H]1COC(NC2=N[C@@H](C(C)C)CO2)=N1 75.5%
Cc1cc(-c2onc3ccc(Cl)cc23)ccc1O 52.9%
CCOC(=O)c1c(C)sc2c1N(C(=O)CCl)c1cc(Cl)ccc1S2 55.3%
CC(C)c1cc(NC(=O)CCl)on1 41.7%
N=c1ccn(Cc2ccc(Cl)c(Cl)c2)cc1 79.2%
N#C/C(=C(/O)c1ccc(-c2cccc([N+](=O)[O-])c2)o1)c1nc2ccccc2s1 101%
O=C(CCCSc1ccc(Cl)cc1)Nc1ccccc1O 59.4%
COc1ccc(-n2ncc3c(N4CCCCC4)ncnc32)cc1 87%
CC(C)C(Sc1nc(-c2ccccc2)cc(-c2ccccc2)c1C#N)C(=O)O (stereo not given) 52.9%
COc1ccc2c(=O)c(Oc3ccc(C(=O)O)cc3)c(C(F)(F)F)oc2c1 47.7%
COc1cc(C(=O)NCCCc2nc3ccccc3n2Cc2cc(C)ccc2C)cc(OC)c1OC 68.1%
